Measurements from PubChem BioAssay AID504725 (Broad Institute, 2011).
Measured potencies and affinities stand elsewhere.

target: KSHV LANA C-terminal domain (residues 932-1162) binding to LBS DNA (UniProt O40947); assay: inhibitors of C-LANA binding to LBS DNA, dose response, biochemical, fluorescence polarization, cherry-picked samples (AID 504725); conditions: MBP-C-LANA / FAM-LBS DNA fluorescence polarization, percent change from plate compound-well median; series mostly up to 35 µM; activity change, negative = inhibition: at the top concentration

Activity change, negative = inhibition, inactive:
Nc1c(-c2ccccn2)cnn1-c1nc(-c2ccc(F)cc2)cs1 1.14%
COC(=O)c1ccccc1OCC(=O)N1CCN(c2ccc(Cl)cc2)CC1 0.64%
Cn1c(Cl)c(C(=O)Nc2ccc(Cl)cc2)c2ccccc21 1.43%
Cc1cnc(NC(=O)Cc2c[nH]c3ccccc23)s1 1.63%
COc1ccc(Cl)cc1C(=O)NNC(=O)c1cc2ccccc2o1 0.508%
N=C1/C(=C\c2ccc(Br)o2)C(=O)N=C2SC(CC(=O)N3CCOCC3)=NN12 -9.84%
CCc1sc(C(=O)NNC(=O)CNC(=O)c2ccccc2F)cc1C -2.7%
CCOC(=O)C1C2C=CC3(CN(c4cccc(Cl)c4)C(=O)C13)O2 (stereo unspecified) -3.47%
COc1[nH]c(/N=C/c2ccccc2)c(C#N)c1C#N -0.93%
Cn1c(=O)oc2cc(S(=O)(=O)CCC(=O)N3CCN(c4ccccc4F)CC3)ccc21 -10.4%
FC(F)(F)c1nnc(-c2ccccc2)nc1N1CCCC1 1.81%
COc1cccc(-c2cc(C(=O)N3CCN(S(=O)(=O)c4ccccc4)CC3)[nH]n2)c1 -0.423%
CC(C)=C1C2C=CC1C(C(=O)Nc1cc(C)ccc1C)C2C(=O)O (stereo unspecified) -0.451%
Cc1cccc(NC(=O)CN2C(=O)NC(C)(c3ccc4ccccc4c3)C2=O)n1 (stereo unspecified) -1.85%
Oc1[nH]c2ccccc2c1N=Nc1ccccc1F 16.6%
NNc1nc(-c2ccccc2)cs1 0.892%
Cc1cc(N)ccc1N=Nc1c(C)n(C)n(-c2ccccc2)c1=O -0.045%
O=C(c1ccc2c(c1)CCN2S(=O)(=O)c1ccccc1)N1CCN(c2ccc(F)cc2)CC1 0.518%
O=C(c1cnn2c(-c3ccccc3)cc(-c3ccccc3)nc12)N1CCN(Cc2ccccc2)CC1 -0.43%
O=C(NCCN1CCN(C(=O)c2cccs2)CC1)c1cccs1 0.287%
CSc1ncccc1C(=O)OCCCC(=O)c1ccc(F)cc1 3.3%
